# Data reported in ChEMBL document CHEMBL4513216, “Probing the Open Global Health Chemical Diversity Library for Multistage-Active Starting Points for Next-Generation Antimalarials” (ACS Infect Dis, 2020).
# Out of some 65,000 compounds screened, about 2,100 (3.2%) showed an effect of 50% or more. The median lay at about -52%. The sample holds strong results, similar compounds and a random draw of the others, so the mix is not that of the screen.
# System: Plasmodium falciparum
# Test: Screen against P. falciparum Asexual Blood Stage (ABS), at 5uM
# Type: functional, Dd2
# Conditions: tested at 5 uM
row,SMILES,INHIBITION [%]
1,CC(C(=O)N1CCN(Cc2ccc(C#N)cc2)CC1)n1ccnc1 (stereo not given),-162
2,Cc1ccc(C(=O)N2C[C@H]3CCC[C@@]3(COCC3CCOCC3)C2)o1,-35.2
3,CC(C)c1ccc(O)c(C(=O)NCc2cc[nH]n2)c1,-97.2
4,COCCN(C/C=C/c1ccccc1)Cc1nccs1,-7.08
5,O=C(C1CCOC1)N1CCC2(CCN(Cc3nccs3)CC2)CC1 (stereo not given),-146
6,Cc1ccc(N2CCC3(CC2)CCN(C2CCOCC2)CC3)nn1,-77.4
7,Cc1cc(C)n(CC2CN(CCOc3ccc(C#N)cc3)CCO2)n1 (stereo not given),-114
8,O=C(CCCOc1cccc(F)c1)N1CCCC(n2cccn2)C1 (stereo not given),-31.5
9,Cc1cc(C)c2nc(CN3CC[C@@H](O)C3)cc(O)c2c1,-6.9
10,C/C=C(\C)CN1C[C@H](c2cccc(OC)c2)[C@@H](N)C1,65.6
11,Cc1ccccc1N1CCCN(C(=O)CC2CN(C(C)C)CCO2)CC1 (stereo not given),11.3
12,CC(C)CC(C)NCc1cccnc1N1CCN(c2ccccn2)CC1 (stereo not given),56.6
13,COc1ccc(CN2CCC(O)(CN3CCCCC3)C2)c(C)c1 (stereo not given),67.6
14,CC(=O)N1CCCC(c2ccc(Br)cn2)C1 (stereo not given),-147
15,Cc1cc(C)n(CCN2CCC(N(C)Cc3noc(C4CC4)n3)C2)n1 (stereo not given),-148
16,CN(C)c1nc(N2CCCC2)nc2c1CCN(Cc1nccn1C)CC2,7.51
17,CCn1c(C)cc(C(=O)N2CCC(NC(=O)c3ccc(C)o3)CC2)c1C,-31.2
18,CN(C)CCNC(=O)c1cc(-c2cnc(N3CCCC3)nc2)cn1C,-123
19,CN(C)C(CNCc1nc(-c2ccsc2)no1)c1cccs1 (stereo not given),12.3
20,Cc1ccc(C2CN(c3nnc(C(F)F)s3)CCO2)c(C)c1 (stereo not given),-42.4
21,CCN(C(=O)CN1CCCN(c2nc(C)ns2)CC1)C1CC1,-126
22,CCO[C@H]1CC[C@H]2[C@@H]1OCCN2C(=O)COc1ccccc1,-106
23,COc1ccc(C2CCCCCN2S(C)(=O)=O)cc1 (stereo not given),-92.8
24,Cc1nc(CN2CC[C@@H]3[C@@H](CCC(=O)N3CCc3c[nH]cn3)C2)co1,-58.8
25,CN1CCCN(c2nc(C3CC3)ns2)CC1,-0.753
26,Cn1cc(CN2CCOCC3(CCN(C4CCOCC4)C3)C2)cn1 (stereo not given),-41.5
27,O=C(O)c1nnn(-c2cccc(C(F)(F)F)c2)c1-c1ccncc1,-16.4

row,SMILES,INHIBITION [%]
1,Cc1cc(C2NC(=O)CN2Cc2ccc(Br)cc2)cc(C)c1O (stereo not given),-78.2
2,CN(C)C(C(=O)N1CC(Oc2ccccc2F)C1)c1ccc(F)cc1 (stereo not given),64
3,O=C1N(Cc2cccnc2)CCC12CCCN(c1ncccn1)C2 (stereo not given),-123
4,CN(CC1(O)CCCN(Cc2cccc(F)c2F)C1=O)C1CCCCC1 (stereo not given),65
5,CN1CCCC2(CCN(Cc3cncn3C3CCCCC3)C2)C1=O (stereo not given),-28.7
6,Cc1cc(C(=O)N2CCc3ncnc(-c4cnn(C)c4)c3CC2)c(C)o1,-23.2
7,Cc1ncc(C(=O)N2CCCC2(C)C(=O)N2CCOCC2)c(C)n1 (stereo not given),-32.2
8,Cc1ccc(C(C(=O)NCCN2CCCCCC2)N(C)C)cc1 (stereo not given),58.5
9,Cn1cnc2c1C(COCC1CC1)CN(C(=O)c1cscn1)C2 (stereo not given),-46.3
10,c1cncc(-c2noc(CNCC3CCCN3c3cccnn3)n2)c1 (stereo not given),-92.3
11,CN(C)C(=O)Cc1nc(CN2CCOC(Cn3cccn3)C2)cs1 (stereo not given),-56
12,CCCOCCN1CCC2(CC1)CC(=O)N(Cc1cc(F)cc(F)c1)C2,38.7
13,COc1cc(C2c3c(n[nH]c3C)N=C3COC(=O)C32)cc2c1OCO2 (stereo not given),-31.7
14,Cc1noc([C@@H]2CC[C@@H]3[C@@H](CCN3c3nnc(C)s3)O2)n1,-97.1
15,CC(C)(C)c1cn(C2CCN(C3CCSC3)CC2)nn1 (stereo not given),-103
16,COCCN1CCC(c2nc3ccc(NC4CCC4)cn3n2)CC1,-2.13
17,CCNC(=O)[C@@H]1C[C@@H](N)CN1Cc1ccc(-c2ccccc2C#N)o1,-71.4
18,COc1ccc(-c2cn3c(n2)CO[C@@H](CNCc2nccn2C)C3)cc1,21.3
19,O=C(c1cccc(Cl)c1)N1CCCn2c(CN3CCCCC3)nnc2C1,10.2
20,CCc1c(C)nc2cc(C3CCN(CCc4ccccc4)C3)nn2c1O (stereo not given),-23
21,Cc1ccc(CN(CCCN2CCOCC2)Cc2cnc(C)n2C)o1,55.1
22,O=S(=O)(NCC1CCOC1)N1CCc2ccccc2C1 (stereo not given),-80.7
23,CCOC(=O)CN(C)Cc1cnc(C)s1,-142
24,Cc1noc(C)c1CN1CCC2(CCN(Cc3cccc(F)c3)CC2)C1,67.9
25,Cc1ccc(NC(=O)Cn2ncc(SCC(N)=O)c(Cl)c2=O)c(F)c1,-57.4
26,c1ccc(-c2cc(CNCCCN3CCCCC3)c3nnnn3c2)cc1,65.4
27,COc1cc(-c2cc(NC3CCCC3)nc3[nH]ccc23)nc(N)n1,62.5

row,SMILES,INHIBITION [%]
1,CC(C)(C)c1nc(CNc2ccccc2SCCC(N)=O)cs1,-98.5
2,CC1(C(=O)NCCc2ccc(F)cc2)CCOCC1,-16.2
3,Cc1cccc(C(=O)N2CCC[C@]3(C[C@@H](OCC4CC4)CO3)C2)n1,-156
4,CCN(CC)c1ccc(C2c3c(n[nH]c3C)N=C3COC(=O)C32)cc1 (stereo not given),-48.4
5,O=C(NCCCn1ccnc1)N1CCCC1c1ccncc1 (stereo not given),-65.7
6,Cc1cccn2cc(C(=O)N3CCCN(CC4CC4)C(C(C)C)C3)nc12 (stereo not given),-26.5
7,Cc1ccc(-c2nc(CSCCC(=O)NC(N)=O)co2)cc1,-132
8,Cc1nc2c(c(N(C)Cc3ccccc3-n3cccn3)n1)CCNCC2,-3.02
9,CS(=O)(=O)N1CC2(CCCN(CC3CC3)C2)Cc2ccccc21 (stereo not given),69.8
10,Cn1cccc1-c1cc(C(=O)NCCCc2csc(N)n2)[nH]n1,-75.5
11,c1cc(CC2CCCNC2)nc(NCCc2cnccn2)c1 (stereo not given),-96.3
12,O=C(Cc1cccc(Cl)c1)N[C@@H]1CCNC[C@H]1O,-75.4
13,CC(C)CC(=O)NCC1CCC(C(c2ccccn2)N(C)C)CC1 (stereo not given),-110
14,O=C(c1cc(Cl)ccc1F)N1CCCC1Cn1cccn1 (stereo not given),-101
15,COc1ccc(OC)c(CNCCc2cc(F)cc3c2OCOC3)c1,66.3
16,CN1C(Cn2cccn2)C[C@@H]2CN(Cc3nccs3)CC[C@@H]21 (stereo not given in full),-108
17,CC(Cn1cccn1)NCCCc1nc(-c2cccs2)no1 (stereo not given),67.8
18,Cc1csc(CCCNC(C)CC(=O)Nc2ccc(F)cc2)n1 (stereo not given),50.5
19,Cc1ccc(CCNc2nc(-c3ccncc3)nc3c2CCNCC3)o1,-88.2
20,O=C(c1cscn1)N1CCC2(CCCN(CCOc3ccccc3)C2)C1 (stereo not given),53.5
21,Cc1ccc(C(=O)N2C[C@H]3CCC[C@@]3(COc3ccccn3)C2)nc1,9.4
22,CCN1CCC(NC(=O)c2ccc(F)cc2I)CC1,50
23,Cc1nccn1-c1cccc(C2CCCN(C3CCCCC3)C2)n1 (stereo not given),44.3
24,CC(C)(C)c1cc(NC(=O)CN2CCCC2Cn2cccn2)on1 (stereo not given),-91.6
25,Cc1ccc(CN2CCC3(CCCN(Cc4ccc(F)c(F)c4)C3)C2)o1 (stereo not given),28.1
26,Cc1cc(C)cc(CN2C[C@@H]3OCCN(CC(=O)N(C)C)[C@@H]3C2)c1,-93.1
27,Cc1cnn(CCNCc2ccccc2OCc2ccncc2)c1,40.5

row,SMILES,INHIBITION [%]
1,Cc1cc(N2C[C@H](C3CC3)[C@@H](N)C2)nc(N2CCCCC2)n1,56.4
2,OCCCNc1nc(O)c2c(n1)-c1ccccc1CC21CCCCC1,4.32
3,c1ccc(CC2CCN(Cc3ccnc(-c4cccnc4)n3)CC2)cc1,-20
4,Cn1cc(CCCN2CCCC(c3cc(C(F)(F)F)[nH]n3)C2)cn1 (stereo not given),33.1
5,Cc1ccc([C@]2(O)CC[C@H]3CN(Cc4cccc(Cl)c4Cl)C[C@H]32)nc1,-9.78
6,Cc1cnc2n(c1=O)C(CC(=O)NCc1ccc(Cl)cc1)CS2 (stereo not given),-30.4
7,Cc1cc(N2CCC(N(C)C(=O)c3ccc(C#N)cc3)CC2)nc(C)n1,-6.47
8,CCc1c(C)sc2ncnc(N3C[C@H](O)[C@@H](N4CCCC4)C3)c12,62
9,C1CCC(NCCN2CCOCC2)C1,-99.9
10,Cc1nnc(NCc2ccccc2F)c(C#N)c1C,64.4
11,O=C(NC[C@H]1OC[C@@H](NC2CCC2)[C@@H]1O)Nc1ccccc1,-141
12,Cc1nc(CC(=O)N2CCn3c(nnc3C(C)C)C2)cs1,51.5
13,O=C(CCN1CCOCC1)NC1CCCN(CC2CCCCC2)C1 (stereo not given),-80.2
14,CN(C)c1cc2c(nn1)CCN(C(=O)c1ccc(-n3cccn3)nc1)C2,-129
15,COc1ccccc1COCC(O)CN(C)Cc1cccc(Cl)c1 (stereo not given),-93.4
16,CCc1nc(CN2CCCC(N(C)CCc3cccs3)C2)no1 (stereo not given),12.3
17,Cc1cc(CN2CCC3(CC2)CC(Nc2ncccn2)CO3)nn1C (stereo not given),-8.44
18,COc1ccc2c(c1)C(NCCc1c(C)noc1C)CCCO2 (stereo not given),32.9
19,CN1CCOC(CNCc2ccccc2OCc2ccccn2)C1 (stereo not given),67.7
20,Oc1cccc(-c2cc(C3CCN(Cc4cncnc4)C3)ccn2)c1 (stereo not given),-15.3
21,CN(C)C(=O)CN1C[C@H]2CC[C@@H](C1)N(Cc1cccc(Cl)c1Cl)C2,30.9
22,CS(=O)(=O)NCC1CCCCN1Cc1ccccc1C#N (stereo not given),-34.1
23,Cc1nc2ccc(C(=O)N3C[C@@H](O)[C@H](N4CCOCC4)C3)cc2[nH]1,-0.956
24,Cc1ccc(CN2CC[C@@H](O)[C@@H]2Cc2cnn(C)c2)o1,-75.8
